Laboratory results as given in the supplement of paper PMC11732987, “Enantioselective OTUD7B fragment discovery through chemoproteomics screening and high-throughput optimisation” (Communications Chemistry, 2025).

Key:
Experiment in all cases: log2 ratio of Biotin-Ahx-Ub-VS probe labelling (fragment/DMSO); higher = less target engagement (more negative = stronger competition), active = hit call of the paper (q ≤ 0.05, log2 ratio ≤ -1)
Conditions in all cases: compound concentration: 200 uM; treatment time: 3 h
ALG13 = target: T1, ALG13 (UniProt Q9NP73)
T1 sequence (whole entry): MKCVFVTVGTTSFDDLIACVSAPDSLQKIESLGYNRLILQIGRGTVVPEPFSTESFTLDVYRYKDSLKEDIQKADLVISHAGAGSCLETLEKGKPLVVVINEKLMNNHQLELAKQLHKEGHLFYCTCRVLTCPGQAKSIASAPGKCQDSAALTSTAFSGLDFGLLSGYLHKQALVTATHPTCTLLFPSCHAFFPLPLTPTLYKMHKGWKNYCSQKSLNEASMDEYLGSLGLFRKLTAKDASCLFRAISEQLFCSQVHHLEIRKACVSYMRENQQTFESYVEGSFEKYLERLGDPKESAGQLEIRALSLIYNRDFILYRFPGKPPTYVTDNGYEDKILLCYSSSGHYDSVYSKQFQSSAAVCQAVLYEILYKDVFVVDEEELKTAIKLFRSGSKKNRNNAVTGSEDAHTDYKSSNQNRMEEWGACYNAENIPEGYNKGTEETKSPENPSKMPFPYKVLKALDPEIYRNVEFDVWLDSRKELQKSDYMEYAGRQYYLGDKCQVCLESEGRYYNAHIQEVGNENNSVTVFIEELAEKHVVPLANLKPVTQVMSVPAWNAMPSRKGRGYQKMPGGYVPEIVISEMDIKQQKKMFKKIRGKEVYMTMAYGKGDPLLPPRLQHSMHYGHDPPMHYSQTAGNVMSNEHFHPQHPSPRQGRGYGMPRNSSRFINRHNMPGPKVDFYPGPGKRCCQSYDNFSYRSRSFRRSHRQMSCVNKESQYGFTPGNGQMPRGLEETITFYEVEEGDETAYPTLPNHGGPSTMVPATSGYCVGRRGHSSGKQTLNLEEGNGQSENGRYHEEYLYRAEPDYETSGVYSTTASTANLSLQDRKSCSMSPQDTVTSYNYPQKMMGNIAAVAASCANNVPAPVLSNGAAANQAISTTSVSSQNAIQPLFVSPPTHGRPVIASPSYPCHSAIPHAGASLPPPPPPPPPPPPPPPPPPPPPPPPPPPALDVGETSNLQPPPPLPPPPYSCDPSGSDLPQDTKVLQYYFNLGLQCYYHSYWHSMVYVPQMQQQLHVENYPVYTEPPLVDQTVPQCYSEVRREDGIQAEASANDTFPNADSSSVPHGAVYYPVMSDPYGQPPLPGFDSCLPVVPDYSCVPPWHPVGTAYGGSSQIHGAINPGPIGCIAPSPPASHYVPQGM
How it was run: (§1)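 HEK293T lysate (495 µg per sample, in Tris/CHAPS/IGEPAL buffer with protease inhibitors) was exposed in triplicate for 3 h to fragment at 200 µM or to vehicle, then to Biotin-Ahx-Ub-VS at 0.5 µM final for 1 h. Labelled DUBs were enriched on NeutrAvidin, digested with LysC and trypsin, and analysed by diaPASEF LC-MS/MS. Spectronaut label-free quantities were normalised to the global median, and values are average log2 ratios of fragment over vehicle from an unpaired t-test. Only proteins with ≥2 unique peptides were used.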

ATXN3 = ATXN3 (UniProt P54252)
Chain of ATXN3 (P54252 whole entry): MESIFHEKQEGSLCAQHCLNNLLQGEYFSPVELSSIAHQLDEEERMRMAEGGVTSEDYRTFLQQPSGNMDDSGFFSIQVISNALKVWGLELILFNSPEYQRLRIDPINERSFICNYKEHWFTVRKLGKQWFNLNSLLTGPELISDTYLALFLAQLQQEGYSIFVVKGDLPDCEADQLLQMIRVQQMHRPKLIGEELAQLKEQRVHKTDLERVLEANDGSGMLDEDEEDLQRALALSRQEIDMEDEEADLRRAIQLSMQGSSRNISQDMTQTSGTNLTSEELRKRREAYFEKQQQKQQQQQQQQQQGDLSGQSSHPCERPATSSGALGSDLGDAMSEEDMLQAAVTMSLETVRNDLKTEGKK
How it was run: as §1

BAP1 = target: T2, BAP1 (UniProt Q92560)
T2 sequence (whole entry): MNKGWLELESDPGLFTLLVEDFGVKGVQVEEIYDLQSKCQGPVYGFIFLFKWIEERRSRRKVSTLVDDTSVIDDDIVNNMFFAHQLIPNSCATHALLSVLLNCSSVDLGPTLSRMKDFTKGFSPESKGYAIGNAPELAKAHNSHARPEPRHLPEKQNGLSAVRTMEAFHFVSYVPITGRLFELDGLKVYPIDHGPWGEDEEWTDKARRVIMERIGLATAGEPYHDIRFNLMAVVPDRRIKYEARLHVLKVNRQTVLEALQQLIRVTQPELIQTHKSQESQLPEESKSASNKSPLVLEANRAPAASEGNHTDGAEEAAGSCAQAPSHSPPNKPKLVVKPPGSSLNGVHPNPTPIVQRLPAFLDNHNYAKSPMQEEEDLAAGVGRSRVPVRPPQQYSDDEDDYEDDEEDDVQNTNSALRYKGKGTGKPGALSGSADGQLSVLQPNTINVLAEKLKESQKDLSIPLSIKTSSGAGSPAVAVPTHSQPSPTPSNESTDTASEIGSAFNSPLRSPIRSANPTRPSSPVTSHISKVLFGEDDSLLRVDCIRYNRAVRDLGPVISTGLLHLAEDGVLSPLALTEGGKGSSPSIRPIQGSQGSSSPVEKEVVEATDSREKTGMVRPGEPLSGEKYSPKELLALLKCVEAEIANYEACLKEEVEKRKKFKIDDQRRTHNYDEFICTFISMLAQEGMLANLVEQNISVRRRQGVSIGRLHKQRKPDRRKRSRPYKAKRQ
How it was run: as §1

EIF3F = EIF3F (UniProt O00303)
Chain of EIF3F (O00303 whole entry): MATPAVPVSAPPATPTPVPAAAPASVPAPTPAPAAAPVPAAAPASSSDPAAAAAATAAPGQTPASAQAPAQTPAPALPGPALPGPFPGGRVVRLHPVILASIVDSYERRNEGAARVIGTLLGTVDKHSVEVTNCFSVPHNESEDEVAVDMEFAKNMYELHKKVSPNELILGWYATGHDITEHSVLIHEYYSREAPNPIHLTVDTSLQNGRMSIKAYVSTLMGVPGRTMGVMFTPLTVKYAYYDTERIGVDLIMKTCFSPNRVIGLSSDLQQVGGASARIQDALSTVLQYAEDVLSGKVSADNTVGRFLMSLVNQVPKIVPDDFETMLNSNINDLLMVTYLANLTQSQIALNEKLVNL
How it was run: as §1

EIF3H = EIF3H (UniProt O15372)
Chain of EIF3H (O15372 whole entry): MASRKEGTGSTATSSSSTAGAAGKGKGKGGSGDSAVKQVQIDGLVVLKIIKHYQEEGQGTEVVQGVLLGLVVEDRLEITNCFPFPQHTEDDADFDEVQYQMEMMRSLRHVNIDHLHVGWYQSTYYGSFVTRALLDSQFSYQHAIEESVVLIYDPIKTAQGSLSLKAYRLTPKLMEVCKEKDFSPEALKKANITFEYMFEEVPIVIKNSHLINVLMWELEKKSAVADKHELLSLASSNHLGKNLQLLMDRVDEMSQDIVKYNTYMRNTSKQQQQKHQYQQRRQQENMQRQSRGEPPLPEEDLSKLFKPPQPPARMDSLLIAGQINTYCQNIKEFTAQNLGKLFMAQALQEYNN
How it was run: as §1

FAM105A = target: T3, FAM105A (UniProt Q9NUU6)
T3 sequence (whole entry): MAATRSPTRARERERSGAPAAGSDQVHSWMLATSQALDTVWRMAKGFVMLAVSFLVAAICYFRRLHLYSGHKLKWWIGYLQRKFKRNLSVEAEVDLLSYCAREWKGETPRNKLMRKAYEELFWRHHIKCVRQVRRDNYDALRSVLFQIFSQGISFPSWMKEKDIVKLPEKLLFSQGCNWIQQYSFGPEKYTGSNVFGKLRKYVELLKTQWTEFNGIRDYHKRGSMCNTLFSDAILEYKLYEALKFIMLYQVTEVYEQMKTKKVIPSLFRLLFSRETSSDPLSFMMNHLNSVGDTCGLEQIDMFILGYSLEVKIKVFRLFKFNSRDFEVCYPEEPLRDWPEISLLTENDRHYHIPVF
How it was run: as §1

OTUB1 = OTUB1 (UniProt Q96FW1)
Chain of OTUB1 (Q96FW1 whole entry): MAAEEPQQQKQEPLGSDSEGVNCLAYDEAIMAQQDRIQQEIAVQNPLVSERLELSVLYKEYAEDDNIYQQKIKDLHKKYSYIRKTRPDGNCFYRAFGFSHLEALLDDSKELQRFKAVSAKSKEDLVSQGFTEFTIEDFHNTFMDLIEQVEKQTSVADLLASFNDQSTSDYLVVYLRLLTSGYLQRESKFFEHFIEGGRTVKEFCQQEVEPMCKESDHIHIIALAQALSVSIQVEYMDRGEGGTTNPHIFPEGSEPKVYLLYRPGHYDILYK
How it was run: as §1

OTUD4 = target: T4, OTUD4 (UniProt Q01804)
T4 sequence (whole entry): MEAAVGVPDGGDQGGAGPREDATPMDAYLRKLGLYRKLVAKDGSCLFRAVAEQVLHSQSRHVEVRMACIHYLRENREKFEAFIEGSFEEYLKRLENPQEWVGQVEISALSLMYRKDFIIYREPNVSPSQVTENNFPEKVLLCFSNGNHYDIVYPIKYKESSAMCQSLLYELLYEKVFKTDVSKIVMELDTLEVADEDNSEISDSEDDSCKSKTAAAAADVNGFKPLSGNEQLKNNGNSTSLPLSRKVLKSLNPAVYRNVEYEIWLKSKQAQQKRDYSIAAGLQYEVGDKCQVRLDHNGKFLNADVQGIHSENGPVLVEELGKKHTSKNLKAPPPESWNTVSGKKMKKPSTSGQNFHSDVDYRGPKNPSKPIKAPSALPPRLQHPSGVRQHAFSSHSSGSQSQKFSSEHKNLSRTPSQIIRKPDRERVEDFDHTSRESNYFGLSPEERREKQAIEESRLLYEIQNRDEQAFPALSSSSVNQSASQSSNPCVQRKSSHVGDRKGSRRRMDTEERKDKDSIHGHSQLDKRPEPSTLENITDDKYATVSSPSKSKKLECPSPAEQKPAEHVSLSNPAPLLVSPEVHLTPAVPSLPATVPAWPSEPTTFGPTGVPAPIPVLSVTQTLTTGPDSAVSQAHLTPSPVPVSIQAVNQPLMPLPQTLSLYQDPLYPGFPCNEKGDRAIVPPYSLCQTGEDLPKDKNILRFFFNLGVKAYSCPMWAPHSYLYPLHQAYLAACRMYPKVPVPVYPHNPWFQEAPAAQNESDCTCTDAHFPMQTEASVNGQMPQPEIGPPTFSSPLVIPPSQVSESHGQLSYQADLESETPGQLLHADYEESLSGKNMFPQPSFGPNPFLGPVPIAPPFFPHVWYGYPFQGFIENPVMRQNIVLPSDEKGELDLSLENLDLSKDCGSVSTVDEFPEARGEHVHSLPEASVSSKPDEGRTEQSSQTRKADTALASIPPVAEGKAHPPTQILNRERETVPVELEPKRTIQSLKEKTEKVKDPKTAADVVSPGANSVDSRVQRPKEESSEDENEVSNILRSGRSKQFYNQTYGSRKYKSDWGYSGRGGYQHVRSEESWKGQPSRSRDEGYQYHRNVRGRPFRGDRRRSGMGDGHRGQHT
How it was run: as §1

OTUD5 = target: T5, OTUD5 (UniProt Q96G74)
T5 sequence (whole entry): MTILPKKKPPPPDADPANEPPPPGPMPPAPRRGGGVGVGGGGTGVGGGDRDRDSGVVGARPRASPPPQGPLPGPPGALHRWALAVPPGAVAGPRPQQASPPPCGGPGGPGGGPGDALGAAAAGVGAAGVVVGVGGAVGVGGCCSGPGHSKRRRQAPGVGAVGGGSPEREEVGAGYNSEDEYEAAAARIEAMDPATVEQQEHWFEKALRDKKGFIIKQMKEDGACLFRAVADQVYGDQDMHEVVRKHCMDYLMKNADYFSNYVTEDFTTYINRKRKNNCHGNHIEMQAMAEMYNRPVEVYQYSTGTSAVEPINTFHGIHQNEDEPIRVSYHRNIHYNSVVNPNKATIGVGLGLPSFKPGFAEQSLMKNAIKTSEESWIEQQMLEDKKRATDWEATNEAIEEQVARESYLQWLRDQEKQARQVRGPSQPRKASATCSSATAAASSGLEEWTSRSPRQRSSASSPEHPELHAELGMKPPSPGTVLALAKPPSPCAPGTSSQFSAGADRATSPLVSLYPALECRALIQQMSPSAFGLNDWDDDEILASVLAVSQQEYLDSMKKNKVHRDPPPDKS
How it was run: as §1

Measured: log2 ratio of Biotin-Ahx-Ub-VS probe labelling

COCC1C=CCCN1C(=O)CCl (centres undefined)
inactive: ALG13 0.0362 | ATXN3 -0.232 | BAP1 -0.527 | EIF3F -0.011 | EIF3H 0.276 | FAM105A 0.371 | OTUB1 0.0515 | OTUD4 -0.452 | OTUD5 -0.298
